In the library only some 3.5% were active in any assay of this set; here they are far more common.
GPR151 ag: activators of human GPR151, primary screen, cell-based, PathHunter beta-arrestin, luminescence; G-protein coupled receptor 151 (Homo sapiens), Q8TDV0; PathHunter beta-arrestin GPR151 cells; activation, % at 11.2 µM; actives 1% (n = 650,000); in the data active means activation above about 4.9%;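 further: 0% = median of compound wells and 100% = cells with positive control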
FBW7 activator: FBW7 E3 ligase activators, primary screen, biochemical, AlphaScreen, human; AlphaScreen FBW7–phospho-cyclin E peptide binding, activator screen; normalized activity (activation), % at 26.1 µM; actives 0.13% (n = 650,000); F-box/WD repeat-containing protein 7 (Homo sapiens), Q969H0; in the data active means normalized activity above about 1.9%;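 further: purified mutant Fbw7 with reduced substrate affinity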
TEAD-YAP inh: TEAD-YAP interaction inhibition, primary screen, TEAD-YAP interaction inhibitor project, luminescence, HEK-TIYL cells; TEAD-Gal4/YAP UAS-luciferase luminescence; inhibition, % at 9.12 µM; actives 1.4% (n = 640,000); in the data active means inhibition above about 32%;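 further: 0% = median of test compound wells and 100% = reference inhibitor wells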
MITF primary: MITF inhibitors, primary screen, biochemical, AlphaScreen, human; AlphaScreen MITF homodimerization, bead proximity signal; inhibition, % at 2.6 µM; actives 0.91% (n = 650,000); in the data active means inhibition above about 50%;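 further: 0% = vehicle wells with protein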
Target sequence (O75030 whole entry, looked up): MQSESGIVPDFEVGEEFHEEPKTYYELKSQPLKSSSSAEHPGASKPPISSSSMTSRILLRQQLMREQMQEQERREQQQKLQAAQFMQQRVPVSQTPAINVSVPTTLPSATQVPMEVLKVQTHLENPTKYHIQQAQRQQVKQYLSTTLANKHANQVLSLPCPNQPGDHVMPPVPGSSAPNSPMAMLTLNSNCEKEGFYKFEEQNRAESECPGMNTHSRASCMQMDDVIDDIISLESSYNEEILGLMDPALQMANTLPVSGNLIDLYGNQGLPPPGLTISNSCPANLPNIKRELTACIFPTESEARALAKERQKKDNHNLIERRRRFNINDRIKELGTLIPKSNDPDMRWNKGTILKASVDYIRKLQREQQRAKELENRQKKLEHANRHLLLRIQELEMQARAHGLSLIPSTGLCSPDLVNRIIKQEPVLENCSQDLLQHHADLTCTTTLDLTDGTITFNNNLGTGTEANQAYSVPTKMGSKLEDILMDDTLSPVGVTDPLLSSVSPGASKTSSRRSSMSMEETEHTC
MITF inh conf: MITF inhibitors, retest of hits, confirmation, biochemical, AlphaScreen, triplicate. AlphaScreen MITF homodimerization, biotin/His-MITF beads. actives 16% (n = 4,700). shares compounds with MITF primary. inhibition, % at 2.6 µM. AID 1259372, 2018;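 active means inhibition above a cutoff derived from the DMSO control wells, cut at about 28% in these data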;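 further: 0% = MITF dimer wells with DMSO only; inhibitors lower the bead chemiluminescence by keeping MITF from dimerizing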
AlphaScreen DR: AlphaScreen optical interference compounds, dose response, counter-screen, biochemical, HTS; shares compounds with MITF primary; AlphaScreen optical interference counterscreen, cell-free; IC50, µM; actives 6% (n = 480); AID 1259373, 2018; call rule not given here
AS interf ctr: AlphaScreen optical interference compounds, counter-screen for MITF inhibitor project, biochemical, triplicate; inhibition, % at 2.6 µM; actives 7.6% (n = 4,700); shares compounds with MITF primary; LysRS AlphaScreen counterscreen, signal interference;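 active means inhibition above a cutoff derived from the DMSO control wells, cut at about 30% in these data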
* = called active by the depositor; nt = not tested or not shown.

SMILES | GPR151 ag | FBW7 activator | TEAD-YAP inh | MITF primary | MITF inh conf | AS interf ctr | others
Cc1cc(OCCn2ccnc2)cc(C(C)C)c1 | 0 | 0 | -5 | 57* | 5 | -1
O=C(N/N=C/c1ccccc1O)c1ccccn1 | -1 | 0 | -55 | -39 | nt | nt
Cc1ccccc1Cn1cc(SCC(=O)Nc2ccc(Br)cc2)c2ccccc21 | -2 | 0 | -3 | -12 | nt | nt
COC(C(=O)NNC(=S)NC(=O)c1cc2ccccc2oc1=O)c1ccccc1 (centres undefined) | 1 | 0 | 7 | 3 | nt | nt
O=C1CN(NC(=O)COc2ccc(Cl)cc2)C(=O)N1 | -1 | 0 | -6 | -1 | nt | nt
Brc1c(OCCN2CCNCC2)ccc2ccccc12 | -3 | 0 | -11 | 64* | 33* | 17 | AlphaScreen DR=>6.5
COc1cc(C2NC(=O)NC(C)=C2C(=O)NCc2ccccc2)ccc1O (centres undefined) | 0 | 0 | 1 | 8 | nt | nt
Cc1ccc2ccc(C(Nc3ccccn3)c3cccnc3)c(O)c2n1 (centres undefined) | -1 | 0 | 10 | 1 | nt | nt
COC(=O)c1cc(S(=O)(=O)NCc2ccccc2OC)c[nH]1 | 1 | 0 | 15 | 75* | 4 | 9
CCOC(=O)C(C#N)=C(c1ccccc1)c1ccccc1 | 0 | 0 | 5 | -8 | nt | nt
CCOc1c(O)ccc(/C=C2\C(=O)Nc3ccc(Br)cc32)c1[N+](=O)[O-] | 0 | 0 | -1 | 65* | 2 | 23
COc1cccc(CN2CCN(Cc3ccccc3C)CC2)c1OC | -1 | 0 | -3 | 77* | 5 | 12
CCOc1nc2c(c(=O)n(Cc3ccc(F)cc3)c(=O)n2C)n1C | -2 | 0 | -4 | 4 | nt | nt
O=C(Nc1ccc(N2CCOCC2)cc1)c1ccc2nc(-c3cccs3)sc2c1 | 1 | 0 | 1 | 55* | 57* | 5 | AlphaScreen DR=>7.8
CN(C)CCCN(CCCN(C)C)CC(c1ccccc1)c1ccccc1 | 0 | 1 | 9 | 55* | -4 | 0
O=C(Cc1ccccc1)Nc1ccc(Nc2ccc(-n3cccn3)nn2)cc1 | 2 | 0 | -28 | 60* | 17 | 21
CCOC(=O)N1CCC(N(CCN(C)C)C(=S)Nc2cccc(CC)c2)CC1 | 0 | 0 | -8 | -8 | nt | nt
CCc1ccc(OCC(=O)NCc2cccs2)cc1 | 0 | 0 | -22 | 1 | nt | nt
O=C(NCc1cccnc1)c1ccc(-c2ccc3[nH]ccc3c2)s1 | -1 | 0 | -5 | 10 | nt | nt
CN(C)C(=O)CSc1nnc(-c2ccc3c(c2)OCO3)n1C | 0 | 0 | -6 | 1 | nt | nt
Cc1nc(N2CCC(NCCc3cccs3)CC2)nc2cc3c(cc12)CCC3 | 0 | 1 | -13 | -16 | nt | nt
CCCCn1c(C23CC4CC(CC(C4)C2)C3)cn2c3c(=O)n(C)c(=O)n(C)c3nc12 | 0 | 0 | 1 | 2 | nt | nt
COc1ccccc1OCCN1CCN(C)CC1 | 1 | 0 | -6 | 73* | 5 | 9
COc1cc(-c2nc3sc4c(c3c(=O)[nH]2)CCCC4)ccc1OC(=O)c1ccc(F)cc1 | 0 | 0 | 3 | 75* | -2 | -5
CCCOc1ccc(-c2ccc(-c3nc(-c4ccccn4)no3)cc2)cc1 | -2 | 0 | 5 | 8 | nt | nt
SMILES | GPR151 ag | FBW7 activator | TEAD-YAP inh | MITF primary | MITF inh conf | AS interf ctr | others
CC1CCCN(C2CCN(Cc3ccc(Cl)cc3)CC2)C1 (centres undefined) | 0 | 0 | -13 | 56* | 6 | 2
CCN1/C(=C/c2ccc3cc(NC(C)=O)ccc3[n+]2CC)Sc2cc(C)ccc21 | 0 | 0 | 15 | 25 | nt | nt
N#C/C(=C/Nc1ccc(F)cc1[N+](=O)[O-])c1nc(-c2cccc([N+](=O)[O-])c2)cs1 | 0 | 0 | 15 | 2 | nt | nt
C1=CC2CC1CC2CN1CCN(Cc2ccncc2)CC1 (centres undefined) | 1 | 1 | -1 | 79* | -5 | 14
O=C(NCc1ccco1)C(=O)NCC1OCCc2ccccc21 (centres undefined) | 0 | 0 | -4 | 5 | nt | nt
CN(C)CC(=O)Nc1c2c(nc3c1CCC3)CCCC2 | -1 | 0 | -8 | 59* | 0 | 0
O=C(COC(=O)c1cc(-c2ccco2)nc2ccccc12)NC1CC1 | -2 | 0 | 7 | 51* | 40* | -3 | AlphaScreen DR=>6.9
CCOc1cccc(CN2CCCCCC2)c1O | 0 | 0 | -1 | 10 | nt | nt
COC(=O)c1ccc(OCCOCCN2CC(C)OC(C)C2)cc1 (centres undefined) | 0 | 0 | 10 | 52* | -7 | -8
COc1cccc(C2=CC(c3ccc(OC(F)F)cc3)n3ncnc3N2)c1 (centres undefined) | -1 | 1 | -52 | 3 | nt | nt
O=S(=O)(NCCN1CCN(c2ccccc2F)CC1)c1ccccc1Cl | 2 | 0 | -5 | 72* | 2 | -4
Cc1ccc(COC(=O)c2ccc(=O)[nH]n2)cc1 | 0 | 0 | 5 | -2 | nt | nt
COc1ccc(-c2nc3ccc(C(=O)O)cn3c2Br)cc1 | -8 | 0 | -21 | -4 | nt | nt
O=C(c1ccncc1)N1CCC(Oc2ccc(Cl)cn2)CC1 | 0 | 1 | 8 | 13 | nt | nt
CCc1cc(OCCOCCN2CCN(CC)CC2)ccc1Cl | -2 | 0 | -20 | 68* | 4 | 18
CCCCCCC(=O)Nc1nnc(CCCCCC)s1 | 0 | 0 | 12 | 5 | nt | nt
Cc1ccc(C(=O)Nc2ncc(Cc3cccc(Cl)c3)s2)cc1 | 0 | 1 | 11 | 20 | nt | nt
CC(C)Oc1ccccc1OCCN(C)C | 0 | 0 | 5 | 75* | 7 | 15
O=C(Cc1ccccc1)Nc1cccc(C(=O)OCC(=O)c2ccc([N+](=O)[O-])cc2)c1 | -1 | 0 | -15 | -7 | nt | nt
C=CCNCCOCCOc1ccc(C(C)C)c(C)c1 | -1 | 0 | 4 | 52* | 0 | 1
COc1cccc(C(=O)NNC(=O)C(=O)NCCO)c1 | 1 | 1 | 5 | 61* | -6 | 3
CCCCC(=O)c1ccc(-c2ccccc2)cc1 | 0 | 0 | 1 | -9 | nt | nt
CCCOCc1ccc(O)c2ncccc12 | 0 | -2 | 22 | 81* | 80* | 100*
O=C(CCCC[C@@H]1SC[C@@H]2NC(=O)N[C@@H]21)NCCCC[C@H](NC(=O)CCN1C(=O)C=CC1=O)C(=O)O | -2 | nt | nt | 124* | 124* | 101*

Screening data from PubChem BioAssay.
